# Data reported in PubChem BioAssay (NCATS).
# Inconclusive results are not listed. Values without a mark were called inactive. Calls follow the shape of the full dose curve.
# Experiment: A High-Content qHTS Against Drug Library for the Identification of Small Molecules that Inhibit DYT1 Early Onset Primary Dystonia-Associated Cell Pathology (AID 1645839)
# Conditions: HEK293 Flp-In EGFP-delE TorsinA, punctate imaging, 48 h; series mostly up to 46.1 µM; % pathology change, negative = correction: at the top concentration
# Source text: Nicole Calakos M.D., Ph.D.
# Duke University School of Medicine, Durham, NC
# In DYT1 dystonia due to delGAG in the TOR1A gene, there is a robust and widely replicated finding of TorsinA protein mislocalization caused when the mutant protein is in excess of the wildtype protein (1-7). Stable HEK293 cell lines were created that replicate this phenomenon. Inducible expression of an EGFP-hu delE TorsinA encoding cDNA causes pronounced punctate cellular distribution. […] This phenotypic difference in EGFP-huTorsinA fusion protein distribution serves as an indicator of cell pathology. […] RNAi screen results with the assay were validated in DYT1 patient cell phenotypes, intersected with a known dystonia gene, and led to discovery of new human genetic dystonia associations.
# The bioassay described herein is a high-content image screen with two readouts. The "%pathology" readout is the primary qHTS data channel, while the "cellcount" is the counterscreen qHTS channel. Desired active compounds are those that show inhibition in %pathology channel but no activity or minimal toxicity in cellcount readout.
# 1. Kustedjo, K., Bracey, M.H., and Cravatt, B.F. (2000). […] J. Biol. Chem. 275, 27933 - 27939.
# 2. Bragg, D.C., Kaufman, C.A., Kock, N., and Breakefield, X.O. (2004). Inhibition of N-linked glycosylation prevents inclusion formation by the dystonia-related mutant form of torsinA. Mol. Cell. Neurosci. 27, 417 - 426.
# 3. Gonzalez-Alegre, P., and Paulson, H.L. (2004). Aberrant Cellular Behavior of Mutant TorsinA Implicates Nuclear Envelope Dysfunction in DYT1 Dystonia. J. Neurosci. 24, 2593 - 2601.
# 4. Goodchild, R.E., and Dauer, W.T. (2004). Mislocalization to the nuclear envelope: an effect of the dystonia-causing torsinA mutation. Proc. Natl. Acad. Sci. U. S. A. 101, 847 - 852.
# 5. Kock, N., Allchorne, A.J., Sena-Esteves, M., Woolf, C.J., and Breakefield, X.O. (2006). RNAi blocks DYT1 mutant torsinA inclusions in neurons. Neurosci. Lett. 395, 201 - 205.
# 6. Hewett, J.W., Nery, F.C., Niland, B., Ge, P., Tan, P., Hadwiger, P., Tannous, B.A., Sah, D.W.Y., and Breakefield, X.O. (2008). siRNA knock-down of mutant torsinA restores processing through secretory pathway in DYT1 dystonia cells. Hum. Mol. Genet. 17, 1436 - 1445.
# 7. Calakos, N., Patel, V.D., Gottron, M., Wang, G., Tran-Viet, K.N., Brewington, D., Beyer, J.L., Steffens, D.C., Krishnan, R.R., and Zuchner, S. (2010). Functional evidence implicating a novel TOR1A mutation in idiopathic, late-onset focal dystonia. J. Med. Genet. 47, 646 - 650.
# 8. Rittiner* JE, Caffall* ZF, Hernandez-Martinez R, Sanderson SM, Pearson JL, Tsukayama KK, Liu AY, Xiao C, Tracy S, Shipman MK, Hickey P, Johnson J, Scott B, Stacy M, Saunders-Pullman R, Bressman S, Simonyan K, Sharma N, Ozelius LJ, Cirulli ET, Calakos N. Functional Genomic Analyses of Mendelian and Sporadic Disease Identify Impaired eIF2alpha Signaling as a Generalizable Mechanism for Dystonia. Neuron. 2016 Dec 21;92(6):1238-1251. doi: 10.1016/j.neuron.2016.11.012. Epub 2016 Dec 8. PMID: 27939583; PMCID: PMC5320521.
# High-content, High-throughput Drug Screening Assay
# The TorsinA mislocalization assay was modified from the previously published assay to accommodate compound testing in 1536 well format.1 Briefly, Flp-In T-REx 293 cells from Invitrogen in which a single copy of a cDNA is recombined into a specific genomic locus was used to create tetracycline-inducible expression of cDNA encoding either EGFP-hTOR1A (WT) or EGFP-delE hTOR1A (DYT1). WT and DYT1 cells were diluted to a concentration of 2 x 10^5 cells/mL in reduced serum media (DMEM High Glucose containing 1% tetracycline-tested FBS, 2 mM L-Glutamine, and 1% Penicillin/Streptomycin). 4 µl of WT cells and 4 µl of DTY1 cells were added to column 1 and columns 2-48, respectively, of a poly-D-lysine-coated, low base, black, clear bottom 1536 well plate (Corning, Corning, NY) using the BioRAPTR FRD Microfluidic Workstation (Beckman Coulter, Indianapolis, IN). The final cell number was 800 cells/well. […]
row,SMILES,"% pathology change, negative = correction"
1,CCC1(CC)C(=O)C=CNC1=O,3.29%
2,O=[N+]([O-])O[C@H]1CO[C@H]2[C@@H]1OC[C@H]2O[N+](=O)[O-],7.91%
3,C[C@H](N)C(=O)c1ccccc1,15% [at 104 µM]
4,CC(C)(C)NCC(O)c1ccccc1Cl (stereo not given),16.3%
5,O=P1(N(CCCl)CCCl)NCCCO1 (stereo not given),8.8%
6,COP(=S)(OC)SCN1C(=O)c2ccccc2C1=O,8.15%
7,Oc1ccc(Cl)cc1,-17.7%
8,CC(C(=O)c1ccccc1)N(C)C (stereo not given),16.4%
9,C[C@]12CC[C@H]3[C@@H](CC[C@@]45O[C@H]4C(O)=C(C#N)C[C@]35C)[C@H]1CC[C@H]2O,2.58%
10,COC(=O)[C@@H](N)CCCN/C(N)=N/[N+](=O)[O-],6.61%
11,O=C(N/N=C/c1ccc([N+](=O)[O-])o1)c1cc([N+](=O)[O-])cc([N+](=O)[O-])c1O,-16.6%
12,C[C@]12CCC(=O)C=C1CC[C@@H]1[C@H]3CC[C@](C)(O)[C@@]3(C)CC[C@@H]12,-32.7% [at 91.7 µM]
13,CN1C(=O)NC(=O)C(C)(C2=CCCCC2)C1=O (stereo not given),-18.8%
14,C[C@]12CCC(=O)C=C1CC[C@@H]1[C@@H]2CC[C@]2(C)C(=O)CC[C@@H]12,6.49%
15,C=CCN1C[C@H](C)N([C@H](c2ccc(C(=O)N(CC)CC)cc2)c2cccc(OC)c2)C[C@H]1C,12.2%
16,COc1ccc2c3c1O[C@H]1[C@H](O)CC[C@H]4[C@@H](C2)N(C)CC[C@@]341,-28.6% [at 91.7 µM]
17,O=C(O)c1ccc(=O)[nH]c1,11.7%
18,CNCC(=O)c1ccc(O)c(O)c1,-16.8%
19,CC(C)NC(C)C,10.2%
20,C[C@]12CC[C@H]3[C@@H](CCC4=CC(=O)CC[C@@H]43)[C@@H]1CC[C@@H]2OC(=O)CCC1CCCCC1,-28.2%

row,SMILES,"% pathology change, negative = correction"
1,O=c1[nH]oc2c1CCNC2,7.18%
2,CCCCCCC(=O)CCCCCC/C=C/C[C@@H](O)[C@H](O)[C@@](N)(CO)C(=O)O,14.1% [at 19.1 µM]
3,CC[N+]1(CC)CCC(OC(=O)C(O)(c2ccccc2)c2ccccc2)C1 (stereo not given),-24.7%
4,C#C[C@]1(O)CC[C@H]2[C@@H]3CCC4=CC(=O)CC[C@]4(C)[C@H]3CC[C@@]21C,2.18%
5,CC(=O)C1CCOC1=O (stereo not given),-0.74%
6,[N-]=[N+]=CC(=O)OC[C@H](N)C(=O)O,8.19%
7,CN1CCC(O)(c2ccc(F)cc2)C(C(=O)c2ccc(F)cc2)C1 (stereo not given),-21.8%
8,COc1cc(CC(C)N)cc(OC)c1OC (stereo not given),-7.74% [at 104 µM]
9,CC(C)=CC1C(C(=O)OCN2C(=O)C3=C(CCCC3)C2=O)C1(C)C (stereo not given),9.23%
10,COc1cc(CCN)cc(OC)c1OC,2.67% [at 104 µM]
11,CC1(C)C(C=C(Cl)Cl)C1C(=O)OC(C#N)c1cccc(Oc2ccccc2)c1 (stereo not given),15.5%
12,COP(=S)(OC)Oc1ccc(S(=O)(=O)N(C)C)cc1,0.013%
13,COC(=O)C(Cl)C(=O)OC,18.3%
14,CC(=O)NC1CCSC1=O (stereo not given),5.53%
15,CCCOC(=O)c1cncn1C(C)c1ccccc1 (stereo not given),15.6%
16,Cc1ncsc1CCCl,-1.35%
17,CCC1(c2ccc(N)cc2)CCC(=O)NC1=O (stereo not given),-7.16%
18,CC(NC(C)(C)C)C(=O)c1cccc(Cl)c1 (stereo not given),-1.37%
19,NC(=O)CS(=O)C(c1ccccc1)c1ccccc1 (stereo not given),-6.42%
20,CC(=O)OCC1=C(C(=O)O)N2C(=O)[C@@H](N)[C@H]2SC1,0.362% [at 19.1 µM]
